{
  "source": "PubChem BioAssay AID1910",
  "about": "(Broad Institute, 2009)",
  "note": "In all, about 300,000 compounds went through this assay and about 950 (0.32%) were called active. The entries come from a sample that favours actives as a whole. Unmarked numbers belong to inactive results.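 Rule for the calls: active = mean activation of at least 10% of the iron chelator positive control signal, with at least half of replicates also reaching 10%; inconclusive = mean and replicate majority disagree about reaching 10%; inactive = mean and most replicates under 10%.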",
  "data": [
    {"test": "hypoxia response element reporter activation – cell-based, U2OS HRE-luciferase, luminescence, primary screen (AID 1910)", "details": "hits give high values, screened at 7.5 µM (by protocol), normalized: DMSO 0%, desferrioxamine 100%", "values": [
      {"smiles": "Cc1cc(=O)[nH]c(SCC(=O)Nc2ccc(Br)cc2)n1", "activation": "0.205%"},
      {"smiles": "CC(C)N(Cc1ccccc1)C(=O)COC(=O)c1ccccc1SCC(=O)N1CCCC1", "activation": "-0.658%"},
      {"smiles": "CCCCn1c(N)c(N(CCOC)C(=O)COc2c(C)cccc2C)c(=O)[nH]c1=O", "activation": "-0.338%"},
      {"smiles": "CC(=O)c1ccc(NC(=O)C2CCCN2S(=O)(=O)c2cccs2)cc1", "note": "(centres undefined)", "activation": "-0.0783%"},
      {"smiles": "O=C(CCNC(=O)c1ccc(Br)cc1)NCCCc1ccccc1", "activation": "0.558%"},
      {"smiles": "Cc1cc(Oc2ccccc2)nc(N2CCOCC2)n1", "activation": "686% (active)"},
      {"smiles": "Cc1cccc(C(=O)OC(C)CN2CCCC2)c1", "note": "(centres undefined)", "activation": "15% (active)"},
      {"smiles": "CC(C)C(O)C1CCN(Cc2nc(Cc3ccccc3Cl)no2)CC1", "note": "(centres undefined)", "activation": "0.0858%"},
      {"smiles": "C/C(=N\\NC(=O)Cc1ccccc1[N+](=O)[O-])c1cccnc1", "activation": "0.0865%"},
      {"smiles": "Oc1ccc(/C=N/NC2=NCCCCC2)c(O)c1", "activation": "1.31%"},
      {"smiles": "Oc1ccc2ccccc2c1N=Nc1nccs1", "activation": "68.6% (active)"},
      {"smiles": "Cc1cccc(OCCC(=O)Nc2cc(S(=O)(=O)N3CCCCC3)ccc2N2CCOCC2)c1", "activation": "-0.617%"},
      {"smiles": "COc1ccc2c(c1)CCNC2Cc1ccc(OC)c(O)c1", "note": "(centres undefined)", "activation": "0.872%"},
      {"smiles": "CC(C)CN(CC(C)C)C(=O)CN1c2cccc3cccc(c23)S1(=O)=O", "activation": "-19%"},
      {"smiles": "CN(C)CCNC(=O)c1[nH]nc2c1CCc1ccccc1-2", "activation": "2.68%"},
      {"smiles": "Cc1ccc(S(=O)(=O)N2CCN(C(=O)c3ccccc3-c3nc4ccccc4s3)CC2)c(C)c1", "activation": "-37.1%"},
      {"smiles": "N#CCC(=O)N/N=C/c1ccc(SCC(=O)Nc2ccccc2)o1", "activation": "105% (active)"},
      {"smiles": "N#CCCN(C(=O)COC(=O)C1CCN(c2ccc(C(F)(F)F)cn2)CC1)c1ccc(F)cc1", "activation": "0.186%"},
      {"smiles": "CC1CC(C)CN(CCCNC(=O)Cn2ncc3c([nH]c4ccccc43)c2=O)C1", "note": "(centres undefined)", "activation": "-0.555%"},
      {"smiles": "COc1ccc(N2CC(C(=O)NCCN3C(=O)S/C(=C\\c4cccnc4)C3=O)CC2=O)c(OC)c1", "note": "(centres undefined)", "activation": "0.0693%"},
      {"smiles": "CC1(C)CC(=O)C(C=NCCN2CCN(C(=S)Nc3cccc(Cl)c3)CC2)=C(O)C1", "activation": "233% (active)"},
      {"smiles": "Cc1ccc(NC(=O)NC(=O)CSc2nnc(-c3ccc(OC(F)F)cc3)n2N)c(C)c1", "activation": "2.08%"},
      {"smiles": "CCOc1ccc(N(CC(=O)NCc2ccc(OC)cc2)S(=O)(=O)c2c(C)noc2C)cc1", "activation": "0.179%"},
      {"smiles": "COc1ccccc1OCCCCCCN1CCN(C)CC1", "activation": "0.237%"},
      {"smiles": "COc1ccc(-c2cc(C(=O)NCCCn3ccnc3)no2)cc1", "activation": "1.05%"},
      {"smiles": "COc1ccc(C(=O)N2CCC(C(=O)Nc3ccc(C)cc3)CC2)cc1", "activation": "0.165%"},
      {"smiles": "CCOc1cccc(/C=N/NC(=S)NCCN2CCOCC2)c1O", "activation": "0.43%"},
      {"smiles": "CS(=O)(=O)c1ccc(Cl)c(NC(=O)COC(=O)c2cccc(S(=O)(=O)N3CCCC3)c2)c1", "activation": "0.78%"},
      {"smiles": "Cc1onc(-c2ccccc2Cl)c1C(=O)OCc1nnc(-c2ccccc2)o1", "activation": "0.814%"},
      {"smiles": "O=C(NCCCN1CCCC1=O)c1cccc(S(=O)(=O)NCc2ccccc2)c1", "activation": "-0.752%"},
      {"smiles": "CCOc1ccccc1NS(=O)(=O)c1cc2c3c(c1)C(C)C(=O)N3CCC2", "note": "(centres undefined)", "activation": "-0.238%"},
      {"smiles": "CC(=O)c1nn(-c2ccc(C)cc2)cc1C(=O)c1cccc(Br)c1", "activation": "-0.49%"},
      {"smiles": "COc1ccc(-n2c(-c3ccc(OC)c(OC)c3)n[nH]c2=S)cc1", "activation": "1.1%"},
      {"smiles": "O=C(CNC(=O)C12CC3CC(CC(C3)C1)C2)OCC(=O)N1CCCCC1", "activation": "-0.325%"},
      {"smiles": "CCNS(=O)(=O)c1ccc(NC(=O)c2cncc(Br)c2)cc1", "activation": "94.2% (active)"},
      {"smiles": "CC(=O)Nc1ccc(S(=O)(=O)N2CCC(NC(=O)c3ccccc3)CC2)cc1", "activation": "-33.2%"},
      {"smiles": "Fc1ccc(-c2ccc(NCCN3CCOCC3)nn2)cc1", "activation": "3.51%"},
      {"smiles": "Cc1ccc(C(=O)O)cc1NC(=O)c1ccc(Cn2nc(C)c(Cl)c2C)o1", "activation": "-0.0752%"},
      {"smiles": "N#CCN(C(=O)COC(=O)C1CC2CCCC(C1)C2=O)c1ccccc1", "note": "(centres undefined)", "activation": "-0.0724%"},
      {"smiles": "O=C1CC2(CCN(C(=O)COc3ccc(F)cc3)CC2)Oc2ccccc21", "activation": "-0.0585%"},
      {"smiles": "Cc1ccc(Nc2c3c(nc4ccccc24)CCC3)cc1", "activation": "97.4% (active)"},
      {"smiles": "COc1cc2c(cc1OC)/C(=C/C(=O)c1ccc(NC(C)=O)cc1)NCC2", "activation": "-0.377%"},
      {"smiles": "COc1cccc(/C=N/Nc2cc(C)nc(-c3ccccc3O)n2)c1O", "activation": "0.0705%"},
      {"smiles": "Nc1nc(NCCCN2CCOCC2)nc(Nc2ccccc2)c1[N+](=O)[O-]", "activation": "-0.302%"},
      {"smiles": "C/C(=N\\NC(N)=S)c1cccnc1", "activation": "-0.0419%"},
      {"smiles": "O=S(=O)(NCCCc1ccccc1)c1ccc(Br)cc1", "activation": "-0.382%"},
      {"smiles": "COc1ccc(NC(=O)C(C)N2c3cccc4cccc(c34)S2(=O)=O)c(OC)c1", "note": "(centres undefined)", "activation": "0.272%"},
      {"smiles": "CNC(=O)C(=O)N/N=C/c1ccccn1", "activation": "-0.138%"},
      {"smiles": "COc1cc(CN2CCC(C(N)=O)CC2)ccc1OCc1ccccc1", "activation": "5.51%"},
      {"smiles": "COc1ccc(NC(=O)CCC(=O)Nc2cc(OC)c(NC(=O)c3ccco3)cc2OC)c(OC)c1", "activation": "-0.226%"},
      {"smiles": "CN1CCN(c2ncc3c(n2)CC(c2ccccc2F)CC3=O)CC1", "note": "(centres undefined)", "activation": "-0.449%"},
      {"smiles": "CCOc1ccc(N(CC(=O)OC)S(=O)(=O)c2c(C)noc2C)cc1", "activation": "-0.196%"},
      {"smiles": "CC(C(=O)N1CCOCC1)N1c2cccc3cccc(c23)S1(=O)=O", "note": "(centres undefined)", "activation": "163% (active)"},
      {"smiles": "Cc1ccccc1OCC(=O)Nc1ccc2c(c1)ncn2C", "activation": "1.83%"},
      {"smiles": "Cc1nnc(N/N=C/C2CC=CCC2)[nH]c1=O", "note": "(centres undefined)", "activation": "-0.414%"},
      {"smiles": "CCOc1nc(NCCN2CCOCC2)nc(Nc2ccc(C)cc2)n1", "activation": "296% (active)"},
      {"smiles": "Cc1cccc(N=C2SC(C)CN2C(=O)CN2C(=O)NC3(CCCC3)C2=O)c1", "note": "(centres undefined)", "activation": "0.348%"},
      {"smiles": "Cc1c(C(=O)Nc2ccccn2)oc2ccc(Br)cc12", "activation": "2.61%"},
      {"smiles": "NS(=O)(=O)c1cc(C(=O)OCC(=O)NNC(=O)c2ccccc2)ccc1Cl", "activation": "0.0895%"}
    ]}
  ]
}
